Screening results deposited in PubChem by National Center for Advancing Translational Sciences (NCATS).
The list is not random: actives were taken first. Their share in the collection is about 18%.
TDP1 inh = TDP1 (human) enzyme inhibition; Q9NUW8; recombinant TDP1, AlphaScreen DNA substrate cleavage; Potency, µM (titrated, usually from 130 µM), without a hit: at the highest dose activity change, negative = inhibition, hits mostly inhibitors; 0.28% of 350,000 active; AID 485290; further: potency means the concentration at half of the fitted maximal effect; nearly all actives have a fitted effect of over 40% in size
Target sequence (Q9NUW8 whole entry, looked up): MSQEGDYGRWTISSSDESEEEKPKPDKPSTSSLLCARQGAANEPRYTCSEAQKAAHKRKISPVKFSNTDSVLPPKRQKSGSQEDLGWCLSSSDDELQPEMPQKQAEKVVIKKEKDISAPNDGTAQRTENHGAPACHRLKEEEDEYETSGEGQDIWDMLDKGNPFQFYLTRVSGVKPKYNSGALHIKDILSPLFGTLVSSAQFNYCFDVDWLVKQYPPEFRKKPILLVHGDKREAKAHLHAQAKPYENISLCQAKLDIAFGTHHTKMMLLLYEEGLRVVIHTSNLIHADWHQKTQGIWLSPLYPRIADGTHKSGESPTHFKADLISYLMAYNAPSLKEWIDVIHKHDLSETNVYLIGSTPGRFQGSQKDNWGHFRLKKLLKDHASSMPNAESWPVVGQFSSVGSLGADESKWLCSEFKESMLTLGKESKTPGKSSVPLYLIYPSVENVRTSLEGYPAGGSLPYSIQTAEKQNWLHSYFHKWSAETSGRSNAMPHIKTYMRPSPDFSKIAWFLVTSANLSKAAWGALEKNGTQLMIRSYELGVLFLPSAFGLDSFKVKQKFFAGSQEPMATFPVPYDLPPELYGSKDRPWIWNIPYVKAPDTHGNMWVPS
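AlphaScreen read-out: signal falls as enzyme removes the 3' tyrosine-FITC from a 5'-biotinylated DNA oligo (15 nM, 5 min, RT). Enzyme was E. coli-made recombinant Tdp1 at 1 nM, exposed to compound for 15 min beforehand; beads 10 ug/ml, 10 min.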
CtBP-E1A inh = CtBP/E1A binding inhibition. activity change, % (concentration not given with the values). AID 651724. 0.49% of 340,000 active. AlphaScreen GST-E1A/His-CtBP binding, 1536-well; stronger effect = lower value; in the data active means activity change below about -65%; inconclusive means mostly about -30% to -63%
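Homogeneous bead-based format: GST-tagged E1A captured on glutathione donor beads, His-tagged CtBP on nickel acceptor beads; compounds precede bead addition by 2 h at 37 °C.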
DT40 TDP1 CPT = growth inhibition of DT40 Tdp1-/-;hTDP1 cells with camptothecin (screen for TDP1 inhibitors) | chicken DT40 Tdp1-/-;hTDP1 cells + 20 nM CPT, ATP luminescence, 48 h | Potency, µM (doses to about 46.2 µM), for inactives: at the highest dose activity change, negative = growth inhibition, most hits filed as inhibitors | 12% of 420,000 active | AID 686979; further: potency means the concentration at half of the fitted maximal effect; nearly all actives have a fitted effect of over 55% in size
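Chicken DT40 Tdp1-/- cells stably complemented with human TDP1 were seeded at 400 cells/well in medium containing 20 nM camptothecin, exposed to pin-transferred compounds, and grown at 37 °C for at least 48 hr. Viability was read as ATP luminescence.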
IL-1B inflam inh = inflammasome signaling inhibition, IL-1 beta readout; AID 743279; activity change, % at 57.5 µM; 4.7% of 360,000 active; THP-1 LPS/ATP IL-1B secretion, AlphaLISA, 16 h; stronger effect = lower value; in the data active means activity change below about -50%; inconclusive means mostly about -30% to -49%
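Secreted IL-1B measured by AlphaLISA bead assay after 16 h compound exposure of THP-1 cells; compounds (final up to 57.5 uM) added 1 h before LPS (250 ng/mL) and ATP (1.25 mM) stimulation; lower signal means less secretion.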
TDP1 cell noCPT = qHTS for Inhibitors of human tyrosyl-DNA phosphodiesterase 1 (TDP1): qHTS in cells in absence of CPT; DT40 Tdp1-/- hTDP1 cells, no CPT, ATP luminescence, 48 h; Potency, µM (titrated, usually from 46.2 µM), for the others: at the highest dose activity change, negative = growth inhibition, usual class: inhibitors; 15% of 420,000 active; further: potency means the concentration at half of the fitted maximal effect; nearly all actives have a fitted effect of over 55% in size
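No-CPT arm: Tdp1-/-;hTDP1 DT40 cells (400/well) plus compounds, incubated ≥48 hr at 37 °C. Readout CellTiter-Glo luminescence.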
Six1-Eya2 inh = inhibitors of human Six1/Eya2 interaction; Q15475+O00167; AlphaScreen GST-Six1/His-Eya2 binding, biochemical; stronger effect = lower value; activity change, % (test concentration not listed); 0.56% of 360,000 active; AID 651725; in the data active means activity change below about -65%; inconclusive means mostly about -30% to -63%
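AlphaScreen luminescence read after one hour at 37 °C in darkness. Pin-transferred compounds met GST-Six1 and His-Eya2 protein (5X stock 250 nM/500 nM) plus glutathione donor and Ni-chelate acceptor beads (5X, 50 ug/mL).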
The depositor's hits bear a star; ? = inconclusive; nt = no result shown; [ ] = another dose, or the depositor's remark. Unless noted, the call rests on the fitted dose curve; in most records, active means well fitted curve in the direction sought with a large enough effect; inconclusive means small, poorly fitted or top-dose-only effect, or another doubt; inactive means no such curve, though single readings can be large; an effect the other way counts as inactive or inconclusive. On the % scale 0 is the no-effect control and ±100 the full control effect.

SMILES | TDP1 inh | CtBP-E1A inh | DT40 TDP1 CPT | IL-1B inflam inh | TDP1 cell noCPT | Six1-Eya2 inh
Cc1cc(NC(=O)CSc2nnnn2-c2ccccc2)no1 | 0% | 14 | 24% | 10 | 2% | 4
CCOc1ccc(C(=O)NCC(=O)Nc2ccncc2)cc1OCC | -6% | 0 | -6% | 15 | 10% | -5
O=C(O)c1cccc(-c2ccc(/C=N/Nc3nn[nH]n3)o2)c1 | -15% | 19 | 16% | 3 | 2% | ?
COC(=O)c1ccccc1N=Nc1c(C)n[nH]c1C | 1% | nt | -15% | 7 | -15% | -3
CCOC(=O)c1sc(NC(=O)CSc2nc(C)cc(-c3ccccc3)n2)c(C#N)c1C | -5% | 5 | 1% | 21 | -14% | 0
Cc1ccccc1CN1C(=O)c2ccccc2C1c1nnnn1-c1ccc2c(c1)OCCO2 (stereo not drawn) | nt | 0 | 5.2µM* | 99 | 4.1µM* | -5
CC1CN(c2nc(-c3ccc(Br)cc3)nnc2-c2ccccc2)CC(C)N1 (stereo not drawn) | 4% | -12 | 13µM* | -105* | 10µM* | -12
Cc1cccc(NC(=O)N2CCc3c(sc4c3CCCC4)C2c2ccc(F)cc2)c1 (stereo not drawn) | -11% | nt | ? | nt | 16µM* | nt
Cc1cccc(C(=O)N2CCCC(Nc3ccc(C)c(C)c3)C2)n1 (stereo not drawn) | 4% | 6 | 0% | 0 | 5% | 6
CCOc1ccc2c(c1)c1nnc(SCC(=O)N3CCCCC3C)nc1n2C (stereo not drawn) | -2% | -9 | 23µM* | -6 | 23µM* | 0
c1ccc(-c2cc(N3CCOCC3)nc3ccccc23)cc1 | -3% | 45 | ? | -4 | ? | 37
COc1ccc(S(=O)(=O)N2CCN(CCOc3ccccc3Cl)CC2)cc1OC | 0%[56.1 µM] | -24 | 23µM* | -16 | ? | -8
N#Cc1ccc(-c2nc3ccc(Cl)cn3c2Cc2cccc(Cl)c2)cc1 | nt | 9 | ? | -15 | 21µM* | 3
CCOc1ccc(CCNC(=O)Cn2ccc3cc(S(=O)(=O)N4CCCCC4)ccc32)cc1 | 6% | nt | ? | nt | ? | nt
O=C(NCCc1nc2ccccc2n1CCCOc1ccc(Cl)cc1)C1CCCCC1 | 5% | nt | ? | nt | ? | nt
Cc1nc(SCC(=O)NC(=O)NCCC(C)C)c2c(-c3cccs3)csc2n1 | -3% | 1 | ? | 17 | ? | 10
C=CCOc1c(Cl)cc(CNc2ccc(N(C)C)cc2)cc1OC | 3% | ? | 6.5µM* | 0 | 6.5µM* | ?
CC(C)(C)c1ccc(CC(=O)N2CCC2(C)C(=O)Nc2cccc3cccnc23)cc1 (stereo not drawn) | nt | 0 | ? | -4 | 23µM* | 2
Cc1ccc2c(c1)C1CN(C)CCC1N2C(=S)NC(=O)c1ccc(Cl)cc1Cl (stereo not drawn) | nt | nt | ? | 3 | ? | -8
CCOC(=O)C1CCCN(C(=O)Cn2nc(C)n3nc(-c4ccccc4)cc3c2=O)C1 (stereo not drawn) | 4% | 1 | 15µM* | 12 | ? | 0
CC(C)c1ccc(CC(=O)N2CCC2(C)C(=O)Nc2cccc(C#N)c2)cc1 (stereo not drawn) | nt | 6 | ? | -25 | 16µM* | 9
CCc1nc2c(OCc3ccccc3C)cccn2c1N(C)C(=O)C(C)C | nt | -4 | 18µM* | 114 | 16µM* | 5
Cc1ccc2c(C)nc(Nc3nc(CSc4nnc(C)s4)cc(=O)[nH]3)nc2c1 | 5% | -4 | 11µM* | ? | 20µM* | -6
C[C@@]12C(=O)N(c3cccc(F)c3)C(=O)N1[C@@H]1c3ccccc3OC[C@@H]1[C@H]2c1ccccc1 | 0% | -2 | ? | -8 | 15µM* | -2
CCOc1ccc(C(CN2CCOCC2)C(C)=O)cc1OC (stereo not drawn) | nt | 1 | 4.1µM* | -117* | 4.1µM* | 8
SMILES | TDP1 inh | CtBP-E1A inh | DT40 TDP1 CPT | IL-1B inflam inh | TDP1 cell noCPT | Six1-Eya2 inh
C[C@H](NC(=O)c1nc[nH]c1C(=O)NC1CCN(C(=O)OC(C)(C)C)CC1)C(=O)OC(C)(C)C | 4% | 2 | 18µM* | -5 | ? | 8
COc1ccc(S(=O)(=O)N2CCC(C(=O)Nc3cc(C(F)(F)F)ccc3Cl)CC2)cc1 | nt | nt | ? | nt | 16µM* | nt
CC(C)CN1CC(C(=O)O)CC1=O (stereo not drawn) | -8% | nt | -2% | -3 | -5% | 16
COc1ccc(SCC(=O)c2cc(C)c(OC(=S)N(C)C)c(C)c2)cc1 | 5% | -1 | 21µM* | -20 | ? | -1
COCCn1cnc2c(c1=O)c1nc3ccccc3nc1n2/N=C/c1cccc(OC)c1 | nt | -13 | 13µM* | 0 | 12µM* | ?
COC(=O)[C@]1(Cc2ccccc2)N[C@H](CN(C)S(=O)(=O)c2ccc(F)cc2)[C@@H]2C(=O)N(C)C(=O)[C@@H]21 | 2% | 3 | -5% | 6 | -4% | -3
COC(=O)c1[nH]c2cccc(OC)c2c1NC(=O)CN1CCC(C(N)=O)(N2CCCCC2)CC1 | -8% | 9 | 2% | 23 | -8% | 0
O=C(NC(=S)Nc1ccc(CN2CCCCC2)cc1)c1cccc(OCc2ccccc2)c1 | 5% | -21 | 9.2µM* | 0 | 12µM* | -25
CC(C)OCc1c(C(=O)OC/C(O)=C(\C#N)c2nc3ccccc3[nH]2)oc2ccccc12 | 7% | -2 | 11% | 21 | ? | -1
CCOc1ccccc1N(C(=O)c1snc(C(N)=O)c1N)C(C(=O)NCCC(C)C)c1ccco1 (stereo not drawn) | 4% | 5 | ? | -11 | 21µM* | 1
Clc1ncc(CSc2ccccc2)s1 | -3% | 4 | 3% | 3 | 5% | 25
COc1ccc(-c2c(C)nc(N)nc2-c2ccc(OCc3ccc(C)cc3)cc2O)cc1OC | 0% | -8 | ? | 63 | 5.8µM* | -20
CCOc1ccccc1CNC(=O)c1ccc(N2Cc3ccccc3Oc3ncccc32)s1 | 5% | nt | ? | nt | 15µM* | nt
Cc1nc(-c2ccc(NC(=O)C3CC3)cc2)cs1 | 11% | -1 | 23µM* | 5 | 18µM* | -11
COC(=O)C1=C(C)NC(C)=C(C(=O)OCC2CCCO2)C1c1ccc(Cl)c([N+](=O)[O-])c1 (stereo not drawn) | 11% | nt | nt | nt | nt | nt
COC(=O)c1ccc(CSc2nc(C)nc3c2c(=O)n(C)c(=O)n3C)o1 | -3% | 3 | -22% | 18 | ? | 2
